This is one part of a sample in which hits are shown more often than they occur.
NTMT1 inhibitor: NTMT1 methyltransferase inhibition. Q9BV86. 59,000 compounds, 2.5% hits. Potency, µM (doses to about 114 µM), usual class: inhibitors. AID 1645870. NTMT1 MTase-Glo SAH luminescence, purified enzyme; also: nearly all actives have a fitted effect of over 65% in size
Target sequence (Q9BV86 whole entry, looked up): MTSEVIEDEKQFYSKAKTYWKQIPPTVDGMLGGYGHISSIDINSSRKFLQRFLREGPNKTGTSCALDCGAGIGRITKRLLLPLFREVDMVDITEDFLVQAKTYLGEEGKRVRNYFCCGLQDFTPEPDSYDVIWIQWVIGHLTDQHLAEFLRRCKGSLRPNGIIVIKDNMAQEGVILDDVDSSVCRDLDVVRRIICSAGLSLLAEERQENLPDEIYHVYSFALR
Sfp qHTS opt: inhibits purified B. subtilis Sfp PPTase | 230 compounds, 78% hits | Potency, µM (highest dose often 114 µM), actives largely listed as inhibitors | shares compounds with NTMT1 inhibitor | purified Sfp PPTase enzyme activity, qHTS
Bsub HM489 growth: Sfp PPTase inhibitors: growth inhibition of B. subtilis HM489; shares compounds with NTMT1 inhibitor; B. subtilis HM489 (acpS-) growth, BacTiter-Glo, 5 h; Potency, µM (titrated, usually from 114 µM), actives largely listed as inhibitors; 220 compounds, 50% hits
Sfp gel opt: inhibitors of Bacillus subtilis Sfp PPTase, gel-based followup; AID 540355; Potency, µM (titrated, usually from 250 µM), most hits filed as inhibitors; purified Sfp PPTase, gel-based product detection; 220 compounds, 54% hits; shares compounds with NTMT1 inhibitor
Sfp gel: Sfp phosphopantetheinyl transferase inhibition, gel detection | shares compounds with NTMT1 inhibitor | purified Sfp PPTase, gel-based product detection | 45 compounds, 90% hits | AID 602362 | Potency, µM (titrated, usually from 250 µM), hits mostly inhibitors
Sfp inh SAR2: Sfp phosphopantetheinyl transferase inhibition, SAR round 2; shares compounds with NTMT1 inhibitor; purified Sfp enzyme, PPTase activity, qHTS; Potency, µM (top dose mostly 57.1 µM), usual class: inhibitors; 230 compounds, 87% hits; AID 602370
hGST A1-1 inh: counter-screen for Sfp PPTase inhibitors: hGST A1-1 inhibition | shares compounds with NTMT1 inhibitor | hGST A1-1 enzyme activity counter-screen, qHTS | Potency, µM (doses to about 114 µM), most hits filed as inhibitors | 55 tested, under 10 active
HSD17B4 counter: inhibits human HSD17B4, off-target for HPGD inhibitors | shares compounds with NTMT1 inhibitor | purified HSD17B4, estradiol/NAD+, NADH fluorescence | Potency, µM (series often up to 57.1 µM), usual class: inhibitors | 230 compounds, 10% hits | AID 743187
ALDH1A1 inh: ALDH1A1 (human) inhibition, HPGD counter-screen | shares compounds with NTMT1 inhibitor | recombinant ALDH1A1, NADH fluorescence, propionaldehyde/NAD+ | Potency, µM (highest dose often 57.1 µM), hits mostly inhibitors | 230 compounds, 93% hits
NNMT inh: counter-screen for NTMT1 inhibitors: human NNMT inhibition | AID 1645878 | Potency, µM (titrated, usually from 57.1 µM), most hits filed as inhibitors | NNMT MTase-Glo luminescence, SAH detection | shares compounds with NTMT1 inhibitor | 120 compounds, 10% hits
Each line names hits and unclear results; the compound was inactive in the other large screens (follow-up assays come after a bar, where shown). Calls follow the shape of the dose curve; as a rule, active = well fitted curve in the direction sought with a large enough effect; inconclusive = small, poorly fitted or top-dose-only effect, or another doubt; inactive = no such curve, though single readings can be large; an effect the other way counts as inactive or inconclusive.

CCCCCOc1ccc(-c2ccc(-c3ccc(C(=O)N[C@H]4C[C@@H](O)[C@@H](O)NC(=O)[C@@H]5[C@@H](O)[C@@H](C)CN5C(=O)[C@H]([C@@H](C)O)NC(=O)[C@H]([C@H](O)[C@@H](O)c5ccc(O)cc5)NC(=O)[C@@H]5C[C@@H](O)CN5C(=O)[C@H]([C@@H](C)O)NC4=O)cc3)cc2)cc1	none | NNMT inh inactive
COc1cccc(C(=O)NCCNc2nc3cc(C)cc(C)c3cc2C#N)c1	none | NNMT inh inconclusive
CCCCCOc1ccc(-c2cc(-c3ccc(C(=O)N[C@H]4C[C@@H](O)[C@@H](O)NC(=O)C5[C@@H](O)[C@@H](C)CN5C(=O)C([C@H](O)CC(N)=O)NC(=O)C([C@H](O)[C@@H](O)c5ccc(O)c(OS(=O)(=O)O)c5)NC(=O)C5C[C@@H](O)CN5C(=O)C([C@@H](C)O)NC4=O)cc3)no2)cc1 (stereo partly drawn)	none
CC(C)(C)NC(=O)[C@H]1CC[C@H]2[C@@H]3CC[C@H]4NC(=O)CC[C@]4(C)[C@H]3CC[C@]12C	none
C=CC1(C)CC(OC(=O)/C(C)=C\COC(C)=O)C(C(=C)C(=O)O)C(O)C1C(=C)CO (stereo not drawn)	none
CC(C)c1ccccc1-c1nccc(NCc2ccc(-c3ccnc(C(F)(F)F)c3)cc2)n1	none
Cc1ccnc(NC(=S)N2CCN(c3cc(C(F)(F)F)cc(C(F)(F)F)c3)CC2)c1	NTMT1 inhibitor inconclusive | Sfp qHTS opt 2.4µM | Bsub HM489 growth 3.3µM | Sfp gel opt 0.79µM | Sfp gel 0.95µM | Sfp inh SAR2 0.65µM | hGST A1-1 inh inconclusive | HSD17B4 counter 27µM | ALDH1A1 inh 7.6µM
CCOc1ccc(Nc2nc(-c3c(C)nc4ccccn34)cs2)cc1	none | NNMT inh inconclusive
CCOc1ccc(Cc2nc(-c3c(C)nc4ccccn34)cs2)cc1	NTMT1 inhibitor inconclusive | NNMT inh inconclusive
O=C1CCCC2=C1C(c1[nH]ncc1Cl)N=C(Nc1nc3ccccc3s1)N2 (stereo not drawn)	none

Screening results from PubChem.
